# Some of the results follow. Values without a mark were called inactive. Rule as the data show it: active = inhibition above about 18%; inactive = the rest.
# Target: Troponin I, cardiac muscle (Homo sapiens) + Troponin T, cardiac muscle (Homo sapiens) + Troponin C, slow skeletal and cardiac muscles (Homo sapiens) (UniProt P19429+P45379+P63316)
# Test: calcium desensitizers of cardiac thin filaments – biochemical, fluorescence readout, confirmation (AID 504635)
# Settings: reconstituted cardiac thin filaments, calcium sensitivity fluorescence; at 7.15 µM; hits give high values
compound,measurement,value
COC1=C[C@@H]2[C@@H]3Cc4ccc(OC)c(O)c4[C@]2(CCN3C)CC1=O,inhibition,-1.97%
